From the supplement of paper PMC12067093, “Discovery and optimisation of a covalent ligand for TRIM25 and its application to targeted protein ubiquitination” (Chemical Science, 2025) come the findings set out here.

Of roughly 21,000 targets only a part is listed; those with the largest changes were picked by preference.
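Further: competitive chemoproteomic profiling in live THP-1 cells with an iodoacetamide desthiobiotin (IA-DTB) probe, comparing probe-labelled peptide intensities in compound-treated cells against DMSO-treated controls.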

Chain of UniProt Q9UFF9 (Q9UFF9 whole entry): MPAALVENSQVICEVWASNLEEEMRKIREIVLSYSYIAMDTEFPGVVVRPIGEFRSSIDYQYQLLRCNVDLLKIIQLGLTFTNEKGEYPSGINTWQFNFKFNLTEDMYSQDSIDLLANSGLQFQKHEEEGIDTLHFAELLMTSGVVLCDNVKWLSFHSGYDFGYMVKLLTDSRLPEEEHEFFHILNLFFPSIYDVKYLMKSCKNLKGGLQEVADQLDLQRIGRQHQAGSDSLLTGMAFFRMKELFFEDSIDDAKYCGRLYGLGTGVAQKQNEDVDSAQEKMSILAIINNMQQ
Chain of UniProt P48643 (P48643 whole entry, looked up): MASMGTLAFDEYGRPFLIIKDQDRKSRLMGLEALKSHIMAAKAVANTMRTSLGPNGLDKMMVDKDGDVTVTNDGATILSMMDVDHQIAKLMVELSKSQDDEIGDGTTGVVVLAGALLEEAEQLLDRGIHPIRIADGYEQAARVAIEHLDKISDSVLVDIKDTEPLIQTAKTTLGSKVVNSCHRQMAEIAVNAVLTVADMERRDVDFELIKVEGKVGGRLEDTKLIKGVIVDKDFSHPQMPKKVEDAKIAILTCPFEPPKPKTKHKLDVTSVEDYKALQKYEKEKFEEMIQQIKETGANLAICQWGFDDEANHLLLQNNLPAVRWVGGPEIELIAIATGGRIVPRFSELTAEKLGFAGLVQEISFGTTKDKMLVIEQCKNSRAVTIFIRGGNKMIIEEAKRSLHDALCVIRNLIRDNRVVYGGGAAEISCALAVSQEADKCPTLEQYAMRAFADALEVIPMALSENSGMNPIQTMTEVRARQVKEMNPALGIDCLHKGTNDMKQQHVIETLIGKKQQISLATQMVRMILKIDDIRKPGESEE
Chain of UniProt Q9Y232 (Q9Y232 whole entry, looked up): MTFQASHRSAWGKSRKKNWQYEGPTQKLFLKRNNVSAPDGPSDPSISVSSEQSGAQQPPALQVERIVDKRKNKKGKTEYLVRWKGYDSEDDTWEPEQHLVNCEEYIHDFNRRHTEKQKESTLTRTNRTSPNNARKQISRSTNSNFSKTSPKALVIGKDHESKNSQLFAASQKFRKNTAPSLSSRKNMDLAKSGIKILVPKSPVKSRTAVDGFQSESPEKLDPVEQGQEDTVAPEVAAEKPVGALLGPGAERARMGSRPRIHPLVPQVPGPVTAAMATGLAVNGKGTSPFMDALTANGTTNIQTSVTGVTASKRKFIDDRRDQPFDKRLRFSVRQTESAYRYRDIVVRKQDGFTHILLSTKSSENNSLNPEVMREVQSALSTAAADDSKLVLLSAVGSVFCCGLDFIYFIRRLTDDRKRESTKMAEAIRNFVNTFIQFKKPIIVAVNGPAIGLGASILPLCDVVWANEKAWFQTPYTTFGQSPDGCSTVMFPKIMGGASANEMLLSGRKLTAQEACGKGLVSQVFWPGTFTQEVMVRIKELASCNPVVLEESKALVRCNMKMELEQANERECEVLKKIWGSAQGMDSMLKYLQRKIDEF
Chain of UniProt P53621 (P53621 whole entry, looked up): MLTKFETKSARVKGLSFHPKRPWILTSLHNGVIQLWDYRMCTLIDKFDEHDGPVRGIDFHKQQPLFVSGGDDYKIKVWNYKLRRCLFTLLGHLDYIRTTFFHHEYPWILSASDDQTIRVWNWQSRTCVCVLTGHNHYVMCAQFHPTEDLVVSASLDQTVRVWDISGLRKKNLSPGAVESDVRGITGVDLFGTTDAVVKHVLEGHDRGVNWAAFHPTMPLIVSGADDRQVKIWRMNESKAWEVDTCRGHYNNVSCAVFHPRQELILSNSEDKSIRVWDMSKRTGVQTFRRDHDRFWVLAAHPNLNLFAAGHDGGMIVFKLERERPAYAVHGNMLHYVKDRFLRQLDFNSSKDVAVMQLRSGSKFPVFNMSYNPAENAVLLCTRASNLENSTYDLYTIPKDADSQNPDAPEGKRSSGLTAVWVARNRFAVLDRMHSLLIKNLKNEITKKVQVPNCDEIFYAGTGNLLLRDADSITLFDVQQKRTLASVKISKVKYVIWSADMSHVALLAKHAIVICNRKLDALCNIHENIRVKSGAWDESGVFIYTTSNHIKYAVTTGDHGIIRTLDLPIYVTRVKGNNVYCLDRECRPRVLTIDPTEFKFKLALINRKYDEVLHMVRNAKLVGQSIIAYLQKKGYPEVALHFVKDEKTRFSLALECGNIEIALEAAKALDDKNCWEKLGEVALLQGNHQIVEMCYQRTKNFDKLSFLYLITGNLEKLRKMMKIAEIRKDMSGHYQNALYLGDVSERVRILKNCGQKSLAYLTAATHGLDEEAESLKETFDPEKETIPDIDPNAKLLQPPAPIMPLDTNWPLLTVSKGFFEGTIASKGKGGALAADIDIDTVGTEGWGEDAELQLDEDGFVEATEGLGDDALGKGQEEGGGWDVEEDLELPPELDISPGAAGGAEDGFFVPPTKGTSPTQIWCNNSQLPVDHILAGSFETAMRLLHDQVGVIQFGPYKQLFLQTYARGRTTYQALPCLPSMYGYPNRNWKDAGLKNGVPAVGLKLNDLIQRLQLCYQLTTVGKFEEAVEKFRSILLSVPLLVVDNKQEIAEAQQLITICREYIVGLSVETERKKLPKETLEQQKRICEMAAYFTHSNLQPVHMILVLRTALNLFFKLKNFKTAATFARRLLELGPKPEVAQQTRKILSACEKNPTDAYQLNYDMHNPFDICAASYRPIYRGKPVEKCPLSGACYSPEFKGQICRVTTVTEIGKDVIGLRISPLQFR
Chain of UniProt Q8IX12 (Q8IX12 whole entry, looked up): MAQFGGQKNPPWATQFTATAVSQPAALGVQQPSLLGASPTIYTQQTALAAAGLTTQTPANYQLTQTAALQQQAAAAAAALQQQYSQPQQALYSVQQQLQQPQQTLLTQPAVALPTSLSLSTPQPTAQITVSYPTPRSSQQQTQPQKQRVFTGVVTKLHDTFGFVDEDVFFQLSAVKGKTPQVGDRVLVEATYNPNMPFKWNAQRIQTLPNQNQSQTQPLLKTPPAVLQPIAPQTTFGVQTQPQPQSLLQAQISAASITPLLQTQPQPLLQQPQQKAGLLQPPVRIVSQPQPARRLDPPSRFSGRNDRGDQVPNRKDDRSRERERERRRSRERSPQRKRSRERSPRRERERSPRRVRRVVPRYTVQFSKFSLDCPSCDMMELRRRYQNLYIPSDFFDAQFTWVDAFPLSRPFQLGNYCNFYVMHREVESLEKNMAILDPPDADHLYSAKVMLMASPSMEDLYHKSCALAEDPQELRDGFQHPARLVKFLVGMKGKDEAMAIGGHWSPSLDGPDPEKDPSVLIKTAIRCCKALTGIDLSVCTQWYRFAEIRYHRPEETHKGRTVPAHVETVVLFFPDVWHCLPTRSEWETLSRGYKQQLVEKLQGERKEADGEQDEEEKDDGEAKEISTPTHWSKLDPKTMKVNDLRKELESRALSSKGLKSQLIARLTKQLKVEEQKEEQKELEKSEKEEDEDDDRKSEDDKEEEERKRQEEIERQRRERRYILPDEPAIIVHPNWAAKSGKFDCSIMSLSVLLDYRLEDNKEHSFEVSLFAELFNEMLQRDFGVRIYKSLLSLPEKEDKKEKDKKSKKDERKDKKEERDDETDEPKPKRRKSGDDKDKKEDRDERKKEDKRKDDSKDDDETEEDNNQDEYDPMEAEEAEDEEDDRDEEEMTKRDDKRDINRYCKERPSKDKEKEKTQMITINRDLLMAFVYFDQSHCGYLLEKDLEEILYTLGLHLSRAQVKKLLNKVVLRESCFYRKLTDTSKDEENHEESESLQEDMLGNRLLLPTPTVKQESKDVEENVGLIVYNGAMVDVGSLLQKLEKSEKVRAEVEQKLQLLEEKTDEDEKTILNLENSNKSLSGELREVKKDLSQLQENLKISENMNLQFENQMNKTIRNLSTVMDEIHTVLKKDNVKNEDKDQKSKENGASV
Chain of UniProt Q9BX70 (Q9BX70 whole entry, looked up): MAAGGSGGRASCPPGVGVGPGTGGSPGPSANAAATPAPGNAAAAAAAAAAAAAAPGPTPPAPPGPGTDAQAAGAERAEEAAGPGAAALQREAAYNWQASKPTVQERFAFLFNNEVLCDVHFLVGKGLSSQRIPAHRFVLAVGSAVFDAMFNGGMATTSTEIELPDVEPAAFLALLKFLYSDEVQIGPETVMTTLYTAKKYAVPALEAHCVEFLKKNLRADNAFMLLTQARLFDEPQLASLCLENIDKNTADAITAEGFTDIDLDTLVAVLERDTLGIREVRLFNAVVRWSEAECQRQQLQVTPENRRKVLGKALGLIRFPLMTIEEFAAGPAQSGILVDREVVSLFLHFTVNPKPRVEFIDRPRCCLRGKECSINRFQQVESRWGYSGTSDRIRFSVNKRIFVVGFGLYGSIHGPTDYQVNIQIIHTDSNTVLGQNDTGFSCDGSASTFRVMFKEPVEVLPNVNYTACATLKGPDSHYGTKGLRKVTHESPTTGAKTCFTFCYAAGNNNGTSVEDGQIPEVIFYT
Chain of UniProt Q9Y259 (Q9Y259 whole entry, looked up): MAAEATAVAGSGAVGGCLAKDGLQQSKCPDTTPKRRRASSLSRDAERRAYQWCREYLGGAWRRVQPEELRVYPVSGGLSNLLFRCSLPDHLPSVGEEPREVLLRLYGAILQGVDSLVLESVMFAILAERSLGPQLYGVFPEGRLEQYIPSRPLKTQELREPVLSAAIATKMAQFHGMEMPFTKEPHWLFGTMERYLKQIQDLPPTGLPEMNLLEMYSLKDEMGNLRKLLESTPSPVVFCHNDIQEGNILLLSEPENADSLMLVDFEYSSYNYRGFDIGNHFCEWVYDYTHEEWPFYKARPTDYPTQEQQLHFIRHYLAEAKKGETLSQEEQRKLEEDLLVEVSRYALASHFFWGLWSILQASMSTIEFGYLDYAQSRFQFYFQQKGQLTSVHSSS
Chain of UniProt Q99439 (Q99439 whole entry, looked up): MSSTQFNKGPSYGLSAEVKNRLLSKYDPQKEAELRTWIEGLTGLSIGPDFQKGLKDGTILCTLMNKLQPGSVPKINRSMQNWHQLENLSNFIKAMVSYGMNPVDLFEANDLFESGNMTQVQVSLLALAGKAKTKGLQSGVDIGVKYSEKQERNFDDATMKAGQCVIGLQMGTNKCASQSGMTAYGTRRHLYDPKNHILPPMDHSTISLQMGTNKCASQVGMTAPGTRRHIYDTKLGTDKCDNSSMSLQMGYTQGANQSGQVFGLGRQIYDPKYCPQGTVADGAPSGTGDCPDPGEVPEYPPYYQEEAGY

Compound in one assay: CC1Cc2ccccc2N1C(=O)C1CCCN(C1)C(=O)CCl (mixture of isomers) [TRIM25 ligand 11 (diastereomer mixture)]
Description: probe-labelled cysteine peptide fold change vs DMSO (competition) (log2 fold change); higher = less target engagement (more negative = stronger competition). The following applies: 10 µM; THP-1; incubation time: 4 h.
As to “COPS7B_Q9H9Q2_157_NQLLEVDFCIGR (UniProt Q9H9Q2)”, the “probe-labelled cysteine peptide fold change” value was -0.0213.

Consider “CLCN3_P51790_733_VCFAQHTPSLPAESPRPLK (UniProt P51790)”, for which the “probe-labelled cysteine peptide fold change” value came out at 0.0602.

As to “CNOT4_O95628_175_AIQCVNNVVVDGR (UniProt O95628)”, the “probe-labelled cysteine peptide fold change” value stood at 0.0992.

As for “CDYL_Q9Y232_571_MELEQANERECEVLK (UniProt Q9Y232)”, the “probe-labelled cysteine peptide fold change” value is -0.0968.

“CHKB_Q9Y259_85_CSLPDHLPSVGEEPREVLLR (UniProt Q9Y259)”: the “probe-labelled cysteine peptide fold change” value was -0.301.

Take “COG3_Q96JB2_363_ELLLGPSIACTVAELTSQNNRDHCALVR (UniProt Q96JB2)”: the “probe-labelled cysteine peptide fold change” value is -0.436.

Turning to “CCNK_O75909_99_YVTGACCLFLAGK (UniProt O75909)”, the “probe-labelled cysteine peptide fold change” value was determined as 0.1.

As to “CFL1_P23528_139_KLTGIKHELQANCYEEVK (UniProt P23528)”, the “probe-labelled cysteine peptide fold change” value was -0.632.

“BZW2_Q9Y6E2_97_MTNHCVFSANEDHETIR (UniProt Q9Y6E2)”: the “probe-labelled cysteine peptide fold change” value stood at 0.0541.

As to “COPA_P53621_1148_KILSACEK (UniProt P53621)”, the “probe-labelled cysteine peptide fold change” value was -0.616.

With “CNOT8_Q9UFF9_148_HEEEGIDTLHFAELLMTSGVVLCDNVK (UniProt Q9UFF9)”, the “probe-labelled cysteine peptide fold change” value came out at 0.648.

Regarding “CCT5_P48643_181_VVNSCHR (UniProt P48643)”, the “probe-labelled cysteine peptide fold change” value was 0.109.

For “CAMK2G_Q13555_7_ATTATCTR (UniProt Q13555)”, the “probe-labelled cysteine peptide fold change” value is 0.042.

For the target “BTBD2_Q9BX70_241_LFDEPQLASLCLENIDK (UniProt Q9BX70)”, the “probe-labelled cysteine peptide fold change” value amounted to 0.22.

With “CCAR1_Q8IX12_937_DLLMAFVYFDQSHCGYLLEK (UniProt Q8IX12)”, the “probe-labelled cysteine peptide fold change” value was 0.653.

In the case of “CASP8_Q14790_345_CPSLAGKPK (UniProt Q14790)”, the “probe-labelled cysteine peptide fold change” value is -0.0611.

Consider “CNN2_Q99439_61_DGTILCTLMNK (UniProt Q99439)”, for which the “probe-labelled cysteine peptide fold change” value is 0.00655.

Still in this assay, the particulars now being: 50 µM; THP-1; incubation time: 4 h.
As to “COPS7B_Q9H9Q2_157_NQLLEVDFCIGR (UniProt Q9H9Q2)”, the “probe-labelled cysteine peptide fold change” value was -0.0864.

“CLCN3_P51790_733_VCFAQHTPSLPAESPRPLK (UniProt P51790)”: the “probe-labelled cysteine peptide fold change” value was 0.0245.

For “CNOT4_O95628_175_AIQCVNNVVVDGR (UniProt O95628)”, the “probe-labelled cysteine peptide fold change” value is 0.172.

In the case of “CDYL_Q9Y232_571_MELEQANERECEVLK (UniProt Q9Y232)”, the “probe-labelled cysteine peptide fold change” value is -0.0996.

For “CHKB_Q9Y259_85_CSLPDHLPSVGEEPREVLLR (UniProt Q9Y259)”, the “probe-labelled cysteine peptide fold change” value is -0.0104.

On to “COG3_Q96JB2_363_ELLLGPSIACTVAELTSQNNRDHCALVR (UniProt Q96JB2)”, for which the “probe-labelled cysteine peptide fold change” value is 0.793.

Regarding “CCNK_O75909_99_YVTGACCLFLAGK (UniProt O75909)”, the “probe-labelled cysteine peptide fold change” value came to 0.32.

For the target “CFL1_P23528_139_KLTGIKHELQANCYEEVK (UniProt P23528)”, the “probe-labelled cysteine peptide fold change” value was -0.503.

For the target “BZW2_Q9Y6E2_97_MTNHCVFSANEDHETIR (UniProt Q9Y6E2)”, the “probe-labelled cysteine peptide fold change” value is -0.0628.

In the case of “COPA_P53621_1148_KILSACEK (UniProt P53621)”, the “probe-labelled cysteine peptide fold change” value was -0.459.

“CNOT8_Q9UFF9_148_HEEEGIDTLHFAELLMTSGVVLCDNVK (UniProt Q9UFF9)”: the “probe-labelled cysteine peptide fold change” value came to 0.338.

Regarding “CCT5_P48643_181_VVNSCHR (UniProt P48643)”, the “probe-labelled cysteine peptide fold change” value is 0.0213.

For “CAMK2G_Q13555_7_ATTATCTR (UniProt Q13555)”, the “probe-labelled cysteine peptide fold change” value is -0.225.

Take “BTBD2_Q9BX70_241_LFDEPQLASLCLENIDK (UniProt Q9BX70)”: the “probe-labelled cysteine peptide fold change” value stood at 0.0147.

Take “CCAR1_Q8IX12_937_DLLMAFVYFDQSHCGYLLEK (UniProt Q8IX12)”: the “probe-labelled cysteine peptide fold change” value is 0.739.

Turning to “CASP8_Q14790_345_CPSLAGKPK (UniProt Q14790)”, the “probe-labelled cysteine peptide fold change” value is -0.0798.

As for “CNN2_Q99439_61_DGTILCTLMNK (UniProt Q99439)”, the “probe-labelled cysteine peptide fold change” value was 0.0892.
